NPSR antag – neuropeptide S receptor (human) antagonism, cAMP | Potency, µM (series often up to 38.3 µM), actives largely listed as inhibitors | CHO-NPSR cells, cAMP TR-FRET, antagonist mode | hit rate 1% among 220,000 | Q6W5P4; further: nearly all actives have a fitted effect of over 50% in size
Target sequence (Q6W5P4 whole entry, looked up): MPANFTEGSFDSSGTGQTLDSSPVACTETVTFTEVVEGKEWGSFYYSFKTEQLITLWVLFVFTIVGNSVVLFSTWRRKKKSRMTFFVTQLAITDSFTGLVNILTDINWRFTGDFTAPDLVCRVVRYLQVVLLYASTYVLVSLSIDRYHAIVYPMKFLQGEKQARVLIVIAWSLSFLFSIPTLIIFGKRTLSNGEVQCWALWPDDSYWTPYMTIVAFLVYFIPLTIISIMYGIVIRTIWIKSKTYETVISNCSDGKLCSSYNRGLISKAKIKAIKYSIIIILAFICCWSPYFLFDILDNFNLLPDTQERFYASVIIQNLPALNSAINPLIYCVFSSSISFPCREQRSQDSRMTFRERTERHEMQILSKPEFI
ALDH1A1 inh – ALDH1A1 (human) enzyme inhibition; P00352; Purified ALDH1A1, NADH fluorescence, propionaldehyde substrate; Potency, µM (doses to about 75.3 µM), hits mostly inhibitors; hit rate 7.3% among 220,000; active means well fitted inhibition curve with a large enough effect, not every such curve was filed as active; inconclusive means small, poorly fitted or top-dose-only effect, or another doubt; inactive means no such curve, though single readings can be large or run the other way
PNC inhibitor – inhibitors of perinucleolar compartment assembly; PC3M PTB-GFP, PNC prevalence imaging, 16 h; active compounds read low; activity change (PNC), negative = inhibition, % at 10 µM; hit rate 3.1% among 140,000; AID 2417;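 active means readout at or below -70, meaning at least 70% loss of cells showing the perinucleolar compartment, a nuclear body marking cancer cells; inconclusive means readout between -30 and a set limit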
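PC3M cells stably expressing PTB-GFP, 750–1000 cells/well, treated 16 h at 37 °C with compound (23 nl of library stock), in duplicate. After paraformaldehyde fixation and Hoechst stain, imaged at 20x; PNC prevalence scored by image analysis.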
IMPase Li inh – membrane-permeable IMPase blocker, potentiated with lithium. hit rate 0.35% among 210,000. AID 1457. Potency, µM (titrated, usually from 59.4 µM), actives largely listed as inhibitors. CHO-M1 cells, IP1 TR-FRET (IP-One), carbachol + lithium;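 further: IP1 builds up when IMPase is blocked and the TR-FRET signal falls; nearly all actives have a fitted effect of over 50% in size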
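Lithium-sensitised IP1 accumulation assay; M1-expressing CHO cells treated 30 min at 37C with compound. Competitive antibody detection by time-resolved FRET followed a 10 min room-temperature lysis step.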
IMPase cell inh – IMPase inhibition in cells; P97697; CHO-M1 cells, IP1 accumulation, HTRF TR-FRET ratio; inhibition (IP1 accumulation), % at 46.1 µM; 120,000 tested, under 10 active; AID 901; active means well fitted curve in the direction sought with a large enough effect in the signal ratio, not every such curve was filed as active; inconclusive means small, poorly fitted or top-dose-only effect, or a change in a side signal; inactive means no such curve, though single readings can be large or run the other way; the % refers to the signal ratio;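 further: cells stimulated with carbachol in lithium chloride buffer; higher means more IMPase inhibition seen as more IP1 and lower FRET ratio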
Target sequence (P97697 whole entry, looked up): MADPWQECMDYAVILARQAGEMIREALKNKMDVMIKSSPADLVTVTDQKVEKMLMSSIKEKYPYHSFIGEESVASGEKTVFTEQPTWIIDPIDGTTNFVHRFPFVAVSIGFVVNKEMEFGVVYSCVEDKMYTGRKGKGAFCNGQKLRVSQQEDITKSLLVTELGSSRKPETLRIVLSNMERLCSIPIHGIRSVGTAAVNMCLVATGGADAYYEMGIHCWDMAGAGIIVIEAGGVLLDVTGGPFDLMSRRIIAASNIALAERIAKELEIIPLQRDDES
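CHO-M1, 2000 cells/well, cultured 16–30 h; cpd up to 46 uM; carbachol (50 uM solution, stimulation buffer w/ 50 mM LiCl, pH 7.4), 30 min 37C; IP-One TR-FRET, 10 min RT; Ex 320/Em 665, 620; Hill-fit AC50.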
HPGD inh – inhibitors of human 15-hydroxyprostaglandin dehydrogenase (HPGD) | P15428 | purified HPGD, NADH fluorescence kinetic, PGE2 substrate | Potency, µM, hits mostly inhibitors | hit rate 4.3% among 150,000; active means well fitted inhibition curve with a large enough effect, not every such curve was filed as active; inconclusive means small, poorly fitted or top-dose-only effect, or another doubt; inactive means no such curve, though single readings can be large or run the other way
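20 nM HPGD preincubated 15 min at room temperature with compound in 50 mM Tris-HCl pH 8, 0.01% Tween 20. Started with 1 mM NAD+ and 30 uM prostaglandin E2; NADH fluorescence (360/450 nm) read 5 times over 30-s intervals, last minus first.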
Hits are given with their value; n = inactive; u = inconclusive; x = no result given; ! = repeats disagree; [ ] = remark or other dose. Compounds with a hit are over-represented: about 11% of the library has one in this group of screens. Unless noted, the call rests on the fitted dose curve; in most records, active means well fitted curve in the direction sought with a large enough effect; inconclusive means small, poorly fitted or top-dose-only effect, or another doubt; inactive means no such curve, though single readings can be large; an effect the other way counts as inactive or inconclusive.

SMILES	NPSR antag	ALDH1A1 inh	PNC inhibitor	IMPase Li inh	IMPase cell inh	HPGD inh
COc1ccc(C=O)cc1OC	x	11µM	x	n	x	n
N#CC1(c2ccccc2)CCN(C2CC(=O)N(c3cccc(F)c3)C2=O)CC1 (stereo unspecified)	n	u	x	n	x	x
O=C(Cc1ccccc1)Oc1cccc(-n2cnnn2)c1	n	n	x	n	x	x
Fc1ccc(CCNCc2ccccc2Cl)cc1	n	n	n	n	n	n
CCSc1nnc([C@@H](N)Cc2ccccc2)o1	n	15µM	u	n	n	n
Cc1nn(CCC#N)c2c1P(=S)(N1CCCC1)OC(c1ccc(F)cc1)=N2 (stereo unspecified)	n	7.1µM	n	n	n	20µM
C=C(C=O)C[C@@H]1C[C@H](O)C2OC3C[C@]4(C)OC5/C=C\CC6OC7C(CC=CCC6OC5CCCC4OC3CC2O1)OC1CC2OC3CC(=O)OC3C[C@@H](C)C[C@@]2(C)OC1C[C@@H]7C (stereo partly specified)	0.79µM	x	x	x	x	x
Cc1cc(NC(=O)COC(=O)c2c(C)nn(Cc3ccccc3)c2C)no1	n	n	u	n	n	n
CN1C2CCC1C(COC(=O)c1ccccc1)C(O)C2 (stereo unspecified)	n	n	x	x	x	x
CC(C)CCn1c(=O)c(C(=O)NCc2ccco2)c(O)c2ccccc21	n	x	x	x	x	x
O=C(Cc1ccccc1)N1CCN(CC2CC=CCC2)CC1 (stereo unspecified)	n	12.6µM	n	n	n	n
CC(=O)O[C@H]1CC[C@H]2[C@@H]3CCC4=C[C@@H](C5SCCS5)[C@H](OC(C)=O)C[C@]4(C)[C@H]3CC[C@@]12C	x	n[13.5 µM]	x	n	x	n
CNC(=O)O/N=C/C(C)(C)S(C)=O (stereo unspecified)	x	28.2µM	x	n	x	n
O=C1C=CC(=O)C=C1	n	u	x	n	n	n
Cc1ccc(-c2cn3c(=S)[nH]nc3s2)cc1	n	u	n	n	n	28µM
c1csc(-c2nnc(Cc3cccc4ccccc34)o2)c1	n	n	n	n	n	18µM
CCCCCn1c(Sc2ccccc2)nc2c1c(=O)[nH]c(=O)n2C	n	u	n	n	n	n
COc1ccc(-c2n(-c3ccccn3)c3ccccc3[n+]2-c2ccccn2)cc1	n	x	x	x	x	x
CC/C(CC(c1ccccc1)c1c(O)c2ccccc2oc1=O)=N\NC(N)=S (stereo unspecified)	n	u	n	n	x	n
Cc1cccc(N2C(=O)NC(=O)C3(Cc4cc(C)ccc4N(C)C3)C2=O)c1 (stereo unspecified)	n	8.9µM	n	x	n	x
NC[C@@H](Cc1ccccc1)P(=O)(O)O	x	n[13.5 µM]	x	n	x	n
COc1ccc(C=O)cc1	x	7.9µM	x	n	x	n
O[C@@H]1[C@H](O)[C@H]2[C@@H](O)CCN2C[C@@H]1O	x	n	x	n	n	n
CC1CCN(S(=O)(=O)c2ccc(NN=C(C#N)C#N)cc2)CC1	10µM	u	u	n	n	n
CN1CCN(c2ccc(S(=O)(=O)C(F)(F)F)cc2[N+](=O)[O-])CC1	n	n	-98	n	n	n
SMILES	NPSR antag	ALDH1A1 inh	PNC inhibitor	IMPase Li inh	IMPase cell inh	HPGD inh
O=C(Nc1ccc(COc2ccccc2)cc1)Oc1ccccc1N1CCOCC1	n	u	x	x	x	x
CN1CCc2nc3sc(C(=O)NC(C)(C)C)c(N)c3cc2C1	n	n	n	n	n	n
COc1ccc(N2C(=O)NC(=O)/C(=C/c3cccc(OC(=O)c4cccs4)c3)C2=O)cc1Cl	n	u	u	n	x	32µM
C=C(C)CSc1nc2ncc(Cl)cc2[nH]1	n	n	n	n	n	13µM
CC1=CC(c2ccccc2)NC(=S)N1 (stereo unspecified)	n	7.1µM	n	u	x	13µM
CSc1ncc(/C=C2/C(=O)NC(=O)N(C)C2=O)cn1	n	n	n	n	n	n
C=CCN1C(=O)NC(=O)/C(=C/c2ccc(OC)c(CSc3ccccn3)c2)C1=O	n	13µM	n	n	n	28µM
CN(C)c1ccc2c(c1)N=C(c1ccco1)OP2(=S)N1CCOCC1 (stereo unspecified)	n	8.9µM	n	n	n	18µM
CN1CC[C@@]2(C)c3cc(OC(=O)Nc4ccccc4)ccc3N(C)[C@@H]12	x	11µM	x	n	x	x
O=C(c1ccccc1)c1cn(CC(=O)N2CCCc3ccccc32)c2ccccc12	10µM	u	n	n	n	u
COC(=O)CCCc1[se]c2ccccc2c1I	x	32µM	x	n	x	22µM
CCC(=NCc1ccco1)c1c(O)n(C2CCCCC2)c(=O)[nH]c1=O	n	u	n	n	n	n
Cc1cnn(-c2cc(Oc3ccccc3)ncn2)c1	n	22µM	n	x	n	x
Cc1nc2ccccc2c(=O)n1-c1cc(F)ccc1F	n	n	x	n	x	x
CN1C[C@H](C(=O)N[C@@]2(C)O[C@@]3(O)[C@H]4CCCN4C(=O)[C@@H](Cc4ccccc4)N3C2=O)C=C2c3cccc4[nH]cc(c34)C[C@@H]21	x	n[13.5 µM]	x	n	x	n
O=C(O)C1C2CCC(O2)C1C(=O)NC1CCCCC1 (stereo unspecified)	n	n	n	n	x	n
O=C(O)CCCOc1ccc(Cl)cc1Cl	x	n	x	n	x	n
O=c1cccc2n1CC1CC2CN(Cc2ccc3c(c2)OCO3)C1 (stereo unspecified)	n	n	n	n	n	n
O=c1c2cc(Cl)cc(Cl)c2nc(CN2CCOCC2)n1-c1ccccc1F	n	14µM	u	n	u	n
C[C@@H]1O[C@H](C[N+](C)(C)C)CS1	u	n	x	n	n	n
O=C(c1sc2ccccc2c1Cl)N1CCC2(CC1)OCCO2	n	10µM	n	n	n	14µM
CCCCN1C(=O)NC(=O)/C(=C/c2cnc(SC)nc2)C1=O	u	n	n	n	n	20µM
CC1(C)C(C(=O)NN2C(=O)c3ccccc3C2=O)C1(C)C	n	n	n	n	n	n
CN(C)CC1CSCCC1(O)c1ccccc1 (stereo unspecified)	n	13µM	n	n	n	n
O=C(O)C[C@H]1NCc2cc3ccccc3nc21	x	n[13.5 µM]	x	n	x	n
Cc1ccc(N2C(=O)/C(=C/c3ccc(CN(CCC#N)S(C)(=O)=O)o3)C(=O)NC2=S)cc1C	n	20µM	n	n	u	14.1µM

Screening data from PubChem.
